# SIRT5 block – inhibitors of human sirtuin-5 desuccinylase; Purified SirT5, succinyl-peptide AMC, trypsin-coupled fluorescence; inhibition, % at 15 µM; 1.1% of 330,000 active; AID 652115; in the data active means inhibition above about 15%
# Target sequence (Q9NXA8 whole entry, looked up): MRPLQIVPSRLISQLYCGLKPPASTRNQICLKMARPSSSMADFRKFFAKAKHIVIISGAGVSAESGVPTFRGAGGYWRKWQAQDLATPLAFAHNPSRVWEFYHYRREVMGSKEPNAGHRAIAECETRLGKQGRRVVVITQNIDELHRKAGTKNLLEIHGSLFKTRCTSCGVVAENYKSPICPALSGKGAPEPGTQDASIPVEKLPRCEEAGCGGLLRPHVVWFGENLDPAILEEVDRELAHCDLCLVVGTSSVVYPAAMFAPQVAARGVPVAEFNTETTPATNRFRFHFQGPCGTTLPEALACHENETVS
# CASP6 VEID inh – caspase-6 (human) enzyme inhibition | purified caspase-6, Z-VEID-R110 cleavage fluorescence | inhibition, % at 12.5 µM | 0.53% of 350,000 active | AID 686996;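 active means mean inhibition across replicates at least about 35%, with every replicate also reaching that limit, limit read from the data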;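 further: 0% = median of neutral control wells and 100% = no fluorescence left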
# FGF22 binding – binders of recombinant human FGF22 by thermal shift | 1.5% of 340,000 active | SYPRO orange fluorescence; percent of sucrose octasulfate shift, DMSO zero | AID 651658 | activity (Tm shift, normalised), % at 9.99 µM | Q9HCT0;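 active means mean Tm shift, scaled 0 neutral to 100 positive control, at about 1.3% or above, every replicate too, limit read from the data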
# Target sequence (Q9HCT0 whole entry, looked up): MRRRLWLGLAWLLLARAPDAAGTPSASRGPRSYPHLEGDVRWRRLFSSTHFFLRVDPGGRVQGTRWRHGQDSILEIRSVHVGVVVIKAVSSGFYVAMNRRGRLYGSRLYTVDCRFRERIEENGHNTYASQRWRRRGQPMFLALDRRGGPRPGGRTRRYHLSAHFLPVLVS
# ERAP1 HTS inh – inhibitors of human ERAP1 aminopeptidase. recombinant ERAP1, Leu-AMC fluorescence, 60 min. inhibition, % at 10.7 µM. Q9NZ08. 0.15% of 340,000 active;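 active means mean replicate inhibition of at least 30%, or all replicates individually reaching that 30% level; inactive means mean below 30% and not every replicate reaching it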;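 further: 0% = neutral control wells and 100% = L-leucinethiol positive control wells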
# * = called active by the depositor; . = no result shown; ! = not confirmed by another sample. In the library only some 3.1% were active in any assay of this set; here they are far more common.
SMILES,SIRT5 block,CASP6 VEID inh,FGF22 binding,ERAP1 HTS inh
CC[n+]1c(C)sc2c(C)cc(C)cc21,-4.7,-0.8,.,21.1
O=C(C1CCCCC1)N1CC2(C1)[C@H](c1ccccc1)[C@H](CO)N2Cc1nccs1,-1.4,0.5,-0.1,0.1
COc1ccc(NC(=O)Nc2ccccc2F)c([N+](=O)[O-])c1,-4.3,39.1*,-0.1,4.4
COC(=O)c1ccc2nc(-c3ccc(C)cc3)c(Cc3ccc(C)cc3)n2c1,-3.2,-1.2,0.3,-0.1
O=C1NC(Cc2ccc(O)cc2)c2nc3ccc(F)cc3c(=O)n2-c2cc3ccccc3cc21 (stereo not given),28.8*,1.6,0.6,-0.6
O=C(CCN=C1NS(=O)(=O)c2ccccc21)OCC(=O)c1ccccc1,0.1,0.9,-0.2,-1.8
C[C@@H]1CCCCO[C@@H](CN(C)C(=O)CCCN(C)C)[C@H](C)CN([C@@H](C)CO)C(=O)c2cc(NC(=O)c3ccncc3)ccc2O1,.,.,-0.2,.
Cc1ccc(CNC(=O)CCc2ccc(S(=O)(=O)NCC(C)C)cc2)cc1,29.0*,1.5,0.3,-1.1
O=C(O)/C(=C\c1cccc(O)c1)c1ccc(S(=O)(=O)N2CCCC2)s1,4.5,57.9*,-0.2,-10.1
C[C@H](CO)N1C[C@H](C)[C@@H](CN(C)S(=O)(=O)c2ccc3ccccc3c2)OCc2cnnn2CCCC1=O,21.3*!,-0.5,-0.1,-2.7
CCCC#Cc1ccc([C@H]2[C@H](CO)N3C(=O)CN(C(=O)Nc4cccc(F)c4)C[C@@H]23)cc1,5.4,3.9,0.0,1.2
CCCCC(=O)OCc1nc2ccccc2s1,-1.0,-4.8,0.2,4.6
CN1c2ccc(-c3cccc(C#N)c3)cc2[C@@H]2[C@@H](CCN2S(=O)(=O)c2ccccc2)[C@@H]1CO,-0.4,-1.1,-0.2,1.5
C[C@@H]1CN([C@@H](C)CO)C(=O)c2cc(NC(=O)Nc3ccc(C(F)(F)F)cc3)ccc2O[C@H]1CN(C)Cc1ccc(C(=O)O)cc1,14.3,1.0,0.1,-1.5
CCN1C(=O)CC(SC2CC(=O)N(CC)C2=O)C1=O (stereo not given),-1.3,0.2,-0.1,-0.5
COc1ccc(CCC(=O)Nc2nc(C)c(C(=O)N(C)C)s2)cc1,-2.7,5.9,0.0,1.0
CCCNC(=O)C(NS(=O)(=O)c1ccc2c(c1)c(=O)n(C)c(=O)n2C)c1ccccc1 (stereo not given),.,1.9,0.0,.
C[C@H](CO)N1C[C@H](C)[C@H](CN(C)C(=O)NC2CCCCC2)Oc2ccc(NC(=O)Nc3cccc4ccccc34)cc2CC1=O,4.7,4.4,-0.4,-1.4
CC(C)c1cn(CC[C@@H]2CC[C@H](NS(=O)(=O)c3ccc(F)cc3)[C@H](CO)O2)nn1,-1.4,0.4,-0.2,-1.3
C[C@@H]1CCCCO[C@H](CN(C)Cc2ccc(C(F)(F)F)cc2)[C@H](C)CN([C@H](C)CO)C(=O)c2cc(NS(=O)(=O)c3ccc(F)cc3)ccc2O1,16.7*,0.0,-1.3,-3.4
O=C(Nc1ccc(C(=O)O)cc1)Nc1cccc([N+](=O)[O-])c1,-0.8,2.5,0.0,-71.0
CCN1CCCC1CNS(=O)(=O)c1ccc(F)c(Cl)c1 (stereo not given),-4.5,.,-0.2,1.6
C[C@@H]1CCCCO[C@@H](CN(C)S(=O)(=O)c2ccc(F)cc2)[C@@H](C)CN([C@@H](C)CO)C(=O)c2cc(NS(=O)(=O)c3cn(C)cn3)ccc2O1,-1.6,-2.9,-0.2,0.1
COc1ccc(NC(=O)Nc2ccc3c(c2)C(=O)N([C@@H](C)CO)C[C@H](C)[C@@H](CN(C)C(=O)Nc2ccc(C(F)(F)F)cc2)O3)cc1,14.8,8.5,0.2,0.4
CC(=O)N1c2ccc(S(=O)(=O)NCCC(=O)NC3CCC(C)CC3)cc2CC1C (stereo not given),44.4*,-0.1,0.0,-3.4
SMILES,SIRT5 block,CASP6 VEID inh,FGF22 binding,ERAP1 HTS inh
Cc1nnc(SCC(=O)N(C)C2CCCCC2)s1,-0.3,-0.7,43.5*,-1.8
CC1CCN(S(=O)(=O)c2ccc3c(c2)C(Cl)(Cl)C(=O)N3)CC1,5.0,69.1*,-0.1,19.2
CC=Cc1ccc2n(c1=O)C[C@@H]1[C@@H](CO)[C@H](C(=O)NCc3ccccc3)N(CC)[C@H]21 (mixture of isomers),1.8,-0.1,.,2.2
C[C@@H]1CCCCO[C@H](CN(C)Cc2ccc(C(F)(F)F)cc2)[C@H](C)CN([C@@H](C)CO)C(=O)c2cc(NS(=O)(=O)c3ccc(F)cc3)ccc2O1,-0.5,-3.7,1.1,-1.4
COCC(=O)Nc1ccc2c(c1)C(=O)N(C)[C@@H]1CC[C@@H](CC(=O)NCC3CCCCC3)O[C@H]1CO2,6.7,3.8,-0.2,-4.9
Cc1ccccc1NC(=O)NC1(C(=O)N2CCOCC2)CCCCC1,-1.9,1.1,0.1,-0.1
CC(=O)Nc1ccc(C(=O)Nc2nc(-c3ccccn3)cs2)cc1,5.0,6.1,43.9*,-0.7
C[C@@H]1CN([C@@H](C)CO)C(=O)c2cc(NS(=O)(=O)c3ccccc3)ccc2O[C@@H](C)CCCCO[C@@H]1CN(C)S(=O)(=O)c1ccc(Cl)cc1,5.4,2.2,.,-1.6
COc1cc(SC)ccc1C(=O)Nc1cccc(S(=O)(=O)NC2=NCCC2)c1,15.3*,-0.5,0.0,-0.1
C[C@@H]1CN([C@@H](C)CO)C(=O)Cc2cc(NC(=O)Cn3cnnn3)ccc2O[C@H]1CN(C)C(=O)Nc1ccc(C(F)(F)F)cc1,3.6,0.7,-0.7,-3.3
COc1ccc(S(=O)(=O)N(C)C[C@H]2OCCCC[C@H](C)Oc3ccc(NS(=O)(=O)c4ccc(Cl)cc4)cc3C(=O)N([C@@H](C)CO)C[C@H]2C)cc1,17.3*,.,.,.
O=C(N/N=C/C(Br)=C\c1ccccc1)c1cccs1,19.9*,1.6,-0.2,.
C[C@@H]1CN([C@@H](C)CO)S(=O)(=O)c2ccc(C3=CCCCC3)cc2O[C@H]1CN(C)C(=O)Cc1ccccc1,16.0*,-1.9,-0.1,-0.3
CCC(=O)Nc1ccc(C(=O)COC(=O)c2nc3nccc(C)n3n2)cc1,3.7,68.6*,0.1,-0.9
Cc1cccc(NC(=O)c2ncn3c2C(=O)N(C)CC3)c1,.,-2.7,43.3*,2.1
O=C(O)c1c2c(nc3ccc(S(=O)(=O)N4CCC(C(=O)NCc5ccccc5)CC4)cc13)CCCC2,2.8,18.8,0.1,-1.4
O=C(NC[C@@H]1CC[C@H]2[C@H](CN2C(=O)C2CCOCC2)O1)c1cccnc1,-12.1,-0.6,.,-4.9
CCCNC(=O)N1C[C@H](C)[C@H](OC)CN(C)C(=O)c2ccc(NS(C)(=O)=O)cc2OC[C@@H]1C,6.0,0.0,-0.3,4.7
CCC(=O)N1CCC1(C)C(=O)Nc1cccc2cccnc12 (stereo not given),.,78.0*,0.1,-4.9
C[C@@H]1CN([C@H](C)CO)C(=O)Cc2cc(NC(=O)Nc3ccc(F)cc3)ccc2O[C@@H]1CN(C)S(=O)(=O)c1ccc(F)cc1,5.2,.,0.1,-1.2
CCc1nnc(NC(=O)CSc2nc3[nH]ncc3c(=O)[nH]2)s1,-3.1,-1.3,43.8*,-2.6
Cc1ccc(NC(=O)COC(=O)Cn2nc(-c3ccc(F)cc3)oc2=O)cc1C,.,1.9,43.5*,5.6
